Source: PubChem BioAssay
Not all results are given here.
aSyn 5UTR act – Activators working through SNCA 5'UTR binding (MLPCN); alpha-synuclein 5'UTR reporter, activators screen; AID 1814; actives 7.1% (n = 300,000); activity score, % (tested at 7.5 µM), hits read low; in the data active = activity score below about -60%
* = called active by the depositor.

SMILES	aSyn 5UTR act
CCN1C(=O)/C(=C\N2CCCCCC2)SC1=S	-112.0*
CC(=O)Nc1ccc(Oc2nc(-c3ccccn3)nc3ccccc23)cc1	-114.8*
O=C(Nc1ccc(F)cc1)Nc1ccccc1F	-179.6*
O=C(Nc1ccc(-c2cn3ccsc3n2)cc1)C1CCCC1	-95.1*
CCOC(=O)C1CCN(C(=O)/C=C/c2ccccc2)CC1	-139.2*
COc1nc(-c2ccccc2)ccc1-c1noc(-c2ccccc2)n1	-93.7*
O=C(NCC1CCCCC1)c1ccc(F)cc1Cl	-124.5*
Cc1cc(C)c(C(=O)CN2C(=O)NC3(CCCCC3)C2=O)cc1C	-73.2*
O=C(Nc1ccc(Cl)cc1)N1CC=CCC1	-133.8*
COCC(=O)n1nc(-c2ccccc2)nc1NCc1ccc(N(C)C)cc1	-83.3*
Cc1ccccc1C(=O)N1CCN(c2ccc(NC(=O)c3ccc4c(c3)OCO4)cc2)CC1	47.7
O=C(NCc1ccco1)c1cc(-c2ccccc2)on1	-161.4*
COc1ccc(-c2coc3cc(OC(=O)N4CCOCC4)ccc3c2=O)cc1	-67.2*
O=C(Cn1nnc2ccccc2c1=O)NC1CCCCC1	-68.3*
O=C(Nc1ccccc1)Nc1cccc(Cl)c1Cl	-237.2*
O=C(c1cccs1)N1CCN(c2nc3ccccc3s2)CC1	-65.7*
CCN(CC)c1ccc(NC(=O)Nc2cccc3ccccc23)cc1	-114.7*
CSc1nnc(-c2cc(-c3ccc(C)cc3)nc3ccccc23)o1	57.0
COC(=O)Cc1c(OC)ccn(CCc2c[nH]c3ccccc23)c1=O	-149.3*
Cc1ccccc1NC(=O)c1csc2c1CCCC2	-67.2*
COc1ccc(CNC(=O)c2nc(S(=O)(=O)Cc3ccccc3)ncc2Cl)cc1	48.8
COC(=O)c1ccc(CC(=O)c2nc3ccccc3s2)cc1	-63.1*
Cc1ccc2nc(-c3ccc4c(c3)OCCO4)cn2c1	110.5
COC(=O)c1ccc(CSc2nc3ccccc3s2)o1	-83.2*
Cc1sc(NC(=O)C2C3CCC(O3)C2C(=O)O)nc1-c1ccc(CC(C)C)cc1 (centres undefined)	-139.2*
SMILES	aSyn 5UTR act
O=C(Nc1ncc(Cc2ccccc2)s1)C1COc2ccccc2O1 (centres undefined)	-189.9*
O=C(NCC1CCCO1)c1c(O)c2c([nH]c1=O)CCCC2 (centres undefined)	-112.4*
COc1ccc(/C=C/C(=O)NC(=S)N2CCSCC2)cc1	-65.2*
Cc1ccc(NC(=O)c2ccc(CSc3nnc(C)s3)cc2)cc1	-75.0*
Cc1ccc(-c2nc3ccccc3s2)cc1S(=O)(=O)N1CCCC1	-62.8*
COc1ccc(C2OC(=O)CC2C(=O)NCc2ccc(Cl)cc2)cc1OC (centres undefined)	-77.8*
O=C1c2ccccc2C(=O)C1c1ccc(O)cc1	-87.5*
Cc1ccc2nc(-c3cccc(S(=O)(=O)N(C)C)c3)cn2c1	-171.4*
O=C(NC1CC1)C1CCN(c2nc3ccccc3s2)CC1	-86.3*
O=C1c2ccsc2SCCN1Cc1ccccc1	-65.0*
CC(=O)c1c(C)[nH]c(C(=O)Nc2ccc(F)cc2F)c1C	-111.4*
c1ccc(-c2csc(NC3=NCCCCC3)n2)cc1	-98.6*
CCCCC(=O)Nc1ccc(NC(=S)NC(=O)c2cccs2)cc1OC	-106.9*
O=c1cc(NS(=O)(=O)c2ccccc2)nc(SCc2ccccc2Cl)[nH]1	57.9
Cc1cc(NC(=O)c2ccc([N+](=O)[O-])cc2Cl)no1	-129.5*
O=C(Nc1ccc(Br)cn1)c1cccc(-c2cc3ccccc3oc2=O)c1	-112.3*
O=C(/C=C/c1ccc(F)cc1)NC(=S)Nc1ccccc1O	-209.9*
C/C(=N\NC(=S)NCc1ccccc1)c1ccccc1F	-70.4*
COc1ccc(C(=O)C(CN2CCOCC2)c2ccccc2)cc1F (centres undefined)	-108.1*
CCN(CC)C(=O)Oc1ccc2cc(Br)ccc2c1	-86.8*
CC(=O)c1cccc(NC(=O)c2csc3c2CCCCC3)c1	-66.8*
O=C(CSCc1ccccc1)Nc1ccc(Cl)cn1	-134.1*
COc1ccc(/C=C2\SC(=S)N(CCC(=O)NC3C=CS(=O)(=O)C3)C2=O)cc1 (centres undefined)	66.4
O=C(Nc1ccc(F)cc1)c1ccccc1F	-135.0*
C(=C/c1nccc2c1[nH]c1ccccc12)/c1ccc2c(c1)OCO2	-131.6*
SMILES	aSyn 5UTR act
Cc1nnc(NC(=O)c2c(F)c(F)c(F)c(F)c2F)s1	-73.0*
O=C(NC1=NCCS1)C1COc2ccccc2O1 (centres undefined)	98.2
Cn1c(CNc2ccc(Cl)cc2)nc2ccccc21	-176.4*
Clc1ccc(-n2nnc(-c3cccnc3Cl)n2)cc1Cl	-108.5*
COc1ccc(C(=O)Nc2nc3c(s2)Cc2cc(OC)ccc2-3)cc1	-108.7*
COc1cc2ccccc2cc1C(=O)Nc1ccc(C)cn1	-86.8*
CC(C)c1ccc(NC(=O)CCc2ccccc2)cc1	-388.9*
Cc1ccc(S(=O)(=O)NC(=O)Nc2ccc(N(C)C)cc2)cc1	-111.2*
CN1CCN(c2ccc(NC(=O)c3ccc(-c4cccc([N+](=O)[O-])c4)o3)cc2)CC1	-208.4*
CSc1nnc2c(n1)c(C)nn2-c1ccc(C)cc1	-179.7*
Cc1nc2ccc(C(=O)OCc3ccccc3Br)cc2nc1C	-166.3*
CCC(C)(C)c1ccc(OCCCC[n+]2cccc(C)c2C)c(C(C)(C)CC)c1	100.8
Cc1ccc(C(=O)Oc2ccc(/C=N/NC(N)=O)cc2)cc1	-123.7*
Cc1nnc(SCC(=O)Nc2nsc(-c3ccc(C(C)(C)C)cc3)n2)s1	-69.6*
COc1cc(/C=C(\C#N)C(=O)Nc2cccc(C(=O)O)c2)ccc1OCc1ccc(F)cc1	-90.2*
CC(C)CC(=O)NC(=S)NNC(=O)c1ccc(NC(=O)C2CCCCC2)cc1	74.7
N#Cc1ccc(-c2cn3c(n2)SCC3)cc1	-143.8*
O=C(NC(=S)N1CCOCC1)c1cc2ccccc2o1	-73.5*
CC(=O)Nc1sc(C)c(C)c1C(=O)OCC(=O)N(CC(C)C)c1c(N)n(Cc2ccccc2)c(=O)[nH]c1=O	77.3
Cc1cc(/C(N)=N/OC(=O)c2ccc(Cl)cc2)no1	-200.9*
O=C(Nc1ccccc1)OCC1CCCO1 (centres undefined)	-83.9*
COc1ccccc1NC(=O)Nc1ccc2c(c1)CCC2	-126.2*
Cc1cc(C)n(-c2nc3ccccc3c(=O)n2OCC(N)=O)n1	-63.2*
O=c1cc2[nH]c3ccccc3c(=O)n2nc1-c1ccccc1	-125.2*
Cn1nnc2cc(C(=O)Nc3ccccc3F)ccc21	-111.5*
SMILES	aSyn 5UTR act
COc1ccc(-c2cc(C(=O)Nc3ccc(C)c(C)c3)no2)cc1	-123.6*
CCCCc1ccc(NC(=O)OC)cc1	-78.9*
C[C@H]1O[C@@H](O[C@H]2[C@@H](O)C[C@H](O[C@H]3[C@@H](O)C[C@H](O[C@H]4CC[C@@]5(C)[C@H](CC[C@@H]6[C@@H]5C[C@@H](O)[C@]5(C)[C@@H](C7=CC(=O)OC7)CC[C@]65O)C4)O[C@@H]3C)O[C@@H]2C)C[C@H](O)[C@@H]1O	112.5
Cc1cccc(COc2ccc(/C=N/NC(=O)c3nnn(-c4nonc4N)c3CN3CCCCC3)cc2)c1	-100.8*
S=C(N/N=C/c1ccco1)NC1CC2CCC1C2 (centres undefined)	-89.5*
Cc1nc(N)sc1-c1csc(Nc2ncccn2)n1	-136.5*
CCn1c(NC(=S)Nc2ccccc2)nc2ccccc21	-106.3*
O=C(N/N=C1/CC2C=CCC12)c1ccc(Br)o1 (centres undefined)	-83.1*
